According to PubChem BioAssay (EPA / NIEHS):
A structure can be active in one record and inactive in another. Calls of active or inactive are those of the source. How the source made its calls: active means hit-call score of the fitted dose curve at least 0.9, where 1 is the maximum; inactive means score below 0.9.

read-out: succinate dehydrogenase complex iron sulfur subunit B (SDHB), SDHB (gene 6390); experiment: LTEA_HepaRG_SDHB: Life Technologies and Expression Analysis (LTEA) Assay for succinate dehydrogenase complex iron sulfur subunit B (SDHB) using HepaRG (AID 2283528); settings: mRNA level, 48 h; actives raise or lower the signal
Experimental: LTEA_HepaRG is a cell based, multiplexed-readout assay that uses HepaRG, a human liver cell line, with measurements taken at 48 hours after chemical dosing on a 96-well plate.LTEA_HepaRG_SDHB is one of 102 assay component(s) measured in the LTEA HepaRG cell culture assay. It is a marker of Cell proliferation, survival, death.Data from the assay component LTEA_HepaRG_SDHB was analyzed into 1 endpoint. This assay endpoint, LTEA_HepaRG_SDHB, was analyzed with bidirectional fitting relative to DMSO as the negative control and baseline of activity. Using a type of inducible reporter, measures of mRNA induction for gain or loss-of-signal activity can be used to understand regulation of transcription factor activity. To generalize the intended target to other relatable targets, this assay endpoint is annotated to the oxidoreductase intended target family, where the subfamily is ubiquinone.
A total of 1060 chemcials from the ToxCast library were tested in eight-point concentration-response experiments. Cell culture and cytotoxicity assays were conducted at Thermo Fisher Scientific's Custom Services facility (Madison, WI). A single lot of human HepaRG cells (Thermo Fisher Scientific, Frederick, MD) was used for the cell culture experiments. 96-well format collagen type I coated plates of human HepaRG cells were prepared using established methods. Briefly, cryopreserved HepaRG cells were thawed, plated at a density of approximately 100,000 cells/well in HepaRG Thaw, Plate, and General Purpose media (HPRG770, Thermo Fisher Scientific), and incubated for 48 hours. 0.5% DMSO was selected as vehicle control to balance the requisite need of DMSO in HepaRG cultures to maintain differentiation (for example, baseline metabolism, proportions of hepatocytes vs. cholangiocytes), while enabling further hepatic receptor pathway activation (for example, PXR and CAR) in response to chemical exposure. 48 hours after plating, the culture medium was replaced with HepaRG Serum-Free Incudtion Media. Cells were exposed to each test chemical in duplicate and maintained in CO2 incubators for another 48 hours. Chemical plates were thawed to room temperature and 200x concentrations of treatment groups were prepared. 8-point conentration-reponse curves were made with the highest exposure at 100 uM, followed by half-log dilutions, all in 0.5% DMSO. Each test plate contained variouse controls, induction positive controls (1mM phenobarbital), cytotoxicity positive controls ([…] aflatoxin B1), vehicle controls (0.5% DMSO), and total lysis controls (0.5% DMSO). Cell morphology images were taken using an Essen IncuCyte FLR automated microscope, with six 96-well plates imaged in about 24 minutes. Images were captured and exported and JPEG files. Spent culture media was transfered to black-well plates for the LDH assay, and remaining media was sorted at -80 C for later use. Cells were treated with RLT buffer and frozen until shipped for gene expression analysis. Total RNA was isolated from the cell suspension in 75 uL of Buffer RLT (Qiagen, Germantown, MD 20874) by Quintiles/Expression Analysis (Durham, NC) using a custom isolation procedure. Total RNA from each plate well was transferred to a preamplification plate. Fluidigm's 96.96 Dynamic ArrayTM (Fluidigm, Amsterdam, the Netherlands) technology was used for gene expression analyses by quantitative reverse transcription polymerase chain reaction (qRT-PCR, performed by Quintiles/Expression Analysis, Durham, NC)89. Standard TaqManTM Assays (Applied Biosystems/ThermoFisher Scientific, Foster City, CA) were used to assess the expression of 93 genes selected based on their selectivity and sensitivity to important hepatic receptors known to be modulated by environmental chemicals; importance in human hepatocyte functionality; and hepatotoxicity. […]

| Structure (SMILES) | outcome | AC50 |
| --- | --- | --- |
| CNC(=O)Oc1ccccc1OC(C)C | inactive | – |
| CCC(C)(C)C(=O)OC1=C(c2ccc(Cl)cc2Cl)C(=O)OC12CCCCC2 | inactive | – |
| C#CCN1C(=O)COc2cc(F)c(N3C(=O)C4=C(CCCC4)C3=O)cc21 | inactive | – |
| O=[N+]([O-])c1c(Cl)c(Cl)c(Cl)c(Cl)c1Cl | inactive | – |
| CCc1ccc(C(=O)NN(C(=O)c2cc(C)cc(C)c2)C(C)(C)C)cc1 | inactive | – |
| CC1(C)C(C=C(Cl)Cl)C1C(=O)OC(C#N)c1ccc(F)c(Oc2ccccc2)c1 (stereo not given) | inactive | – |
| COP(=O)(OC)OC=C(Cl)Cl | inactive | – |
| CC(C)N(C(=O)COc1nnc(C(F)(F)F)s1)c1ccc(F)cc1 | inactive | – |
| N#Cc1c(Cl)c(Cl)c(Cl)c(C#N)c1Cl | inactive | – |
| O=C(O)C(F)(F)C(F)(F)C(F)(F)C(F)(F)C(F)(F)C(F)(F)C(F)(F)F | inactive | – |
| O=C(NC(=O)c1c(F)cccc1F)Nc1ccc(OC(F)(F)C(F)OC(F)(F)F)c(Cl)c1 (stereo not given) | inactive | – |
| O=C(O)CCCOc1ccc(Cl)cc1Cl | inactive | – |
| CNC(=O)Oc1cccc(N=CN(C)C)c1 | inactive | – |
| COP(=S)(OC)Oc1ccc(SC)c(C)c1 | inactive | – |
| COc1nn(CSP(=S)(OC)OC)c(=O)s1 | inactive | – |
| COP(=S)(OC)Oc1ccc([N+](=O)[O-])cc1 | inactive | – |
| CNC(=O)CSP(=S)(OC)OC | inactive | – |
| CC(C)OC(=O)Nc1cccc(Cl)c1 | inactive | – |
| CCOCN(C(=O)CCl)c1c(C)cccc1CC | inactive | – |
| Cc1[nH]c(=O)n(C(C)(C)C)c(=O)c1Cl | inactive | – |

| Structure (SMILES) | outcome | AC50 |
| --- | --- | --- |
| ClC1C(Cl)C(Cl)C(Cl)C(Cl)C1Cl (stereo not given) | inactive | – |
| CNC(=O)/C=C(\C)OP(=O)(OC)OC | inactive | – |
| CCC(C)Nc1c([N+](=O)[O-])cc(C(C)(C)C)cc1[N+](=O)[O-] (stereo not given) | inactive | – |
| CC(C)(C)C(O)C(Oc1ccc(Cl)cc1)n1cncn1 (stereo not given) | inactive | – |
| CC[C@H](C)[C@H]1O[C@]2(C=C[C@@H]1C)C[C@@H]1C[C@@H](C/C=C(\C)[C@@H](O[C@H]3C[C@H](OC)[C@@H](O[C@H]4C[C@H](OC)[C@@H](O)[C@H](C)O4)[C@H](C)O3)[C@@H](C)/C=C/C=C3\CO[C@@H]4[C@H](O)C(C)=C[C@@H](C(=O)O1)[C@]34O)O2 (tested in a mixture with another compound) | – | 59.5 µM (active) |
| O=C(O)COc1ccc(Cl)cc1Cl | inactive | – |
| O=[N+]([O-])/N=C1\NCCN1Cc1ccc(Cl)nc1 | – | 25.8 µM (active) |
| CCOC1Oc2ccc(OS(C)(=O)=O)cc2C1(C)C (stereo not given) | – | 9.92 µM (active) |
| O=S(=O)(O)C(F)(F)C(F)(F)C(F)(F)C(F)(F)C(F)(F)C(F)(F)C(F)(F)C(F)(F)F | inactive | 9.92 µM (active) |
| CCCN(CCC)c1c([N+](=O)[O-])cc(C(F)(F)F)cc1[N+](=O)[O-] | inactive | – |
| Clc1ccccc1-c1nnc(-c2ccccc2Cl)nn1 | inactive | – |
| N#CN | inactive | – |
| O=C(Nc1ccccc1)Nc1cnns1 | inactive | – |
| CCN(CC)C(=O)SCc1ccc(Cl)cc1 | inactive | – |
| CC1(c2ccc(Oc3ccccc3)cc2)OC(=O)N(Nc2ccccc2)C1=O (stereo not given) | inactive | – |
| CCC(C)(NC(=O)c1cc(Cl)c(C)c(Cl)c1)C(=O)CCl (stereo not given) | inactive | – |
| C[C@H]1[C@H](c2ccc(Cl)cc2)SC(=O)N1C(=O)NC1CCCCC1 | – | 26.7 µM (active) |
| OCCOc1ccccc1 | inactive | – |
| CN1CSC(=S)N(C)C1 | inactive | – |
